In the library only some 5.8% were active in any assay of this set; here they are far more common.
SW480 rereplic – inducers of DNA re-replication in SW480 colon cancer cells | SW480 DNA re-replication, Hoechst DNA content imaging, 48 h | hit rate 1.8% among 340,000 | Potency, µM (highest dose often 46.1 µM), hits mostly activators; further: nearly all actives have a fitted effect of over 55% in size
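Treated cells incubate 48 hr (37 C, 5% CO2), are stained 40 min with Hoechst, and nuclear fluorescence is enumerated; a rise in nuclei with high DNA signal marks re-replication.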
ALOX12 inh – inhibitors of human 12S-lipoxygenase ALOX12. purified 12hLO, xylenol orange hydroperoxide absorbance. P18054. AID 1671190. hit rate 1.1% among 580,000. Potency, µM (top dose mostly 108 µM), actives largely listed as inhibitors
Target sequence (P18054 whole entry, looked up): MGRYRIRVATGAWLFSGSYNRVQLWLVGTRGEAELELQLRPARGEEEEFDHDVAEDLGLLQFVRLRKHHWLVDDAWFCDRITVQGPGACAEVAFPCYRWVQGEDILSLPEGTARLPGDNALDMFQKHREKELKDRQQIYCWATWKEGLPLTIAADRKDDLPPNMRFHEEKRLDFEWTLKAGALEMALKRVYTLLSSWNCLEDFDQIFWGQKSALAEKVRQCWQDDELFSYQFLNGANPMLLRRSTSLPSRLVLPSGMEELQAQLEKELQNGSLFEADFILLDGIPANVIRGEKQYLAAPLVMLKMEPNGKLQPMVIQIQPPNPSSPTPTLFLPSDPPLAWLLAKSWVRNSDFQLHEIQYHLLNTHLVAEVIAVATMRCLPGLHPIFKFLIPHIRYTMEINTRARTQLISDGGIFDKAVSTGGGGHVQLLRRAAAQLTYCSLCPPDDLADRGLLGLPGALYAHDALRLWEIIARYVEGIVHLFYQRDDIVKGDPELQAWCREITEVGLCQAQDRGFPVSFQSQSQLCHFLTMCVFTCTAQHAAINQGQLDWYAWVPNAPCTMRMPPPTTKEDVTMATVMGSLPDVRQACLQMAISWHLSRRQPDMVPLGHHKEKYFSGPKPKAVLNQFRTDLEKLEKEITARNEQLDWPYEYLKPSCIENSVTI
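Hydroperoxide product was detected by ferrous iron/xylenol orange as the 573 to 405 nm absorbance ratio. Arachidonic acid at 40 uM (final) was turned over for 30 min at room temperature by 150 nM human 12hLO, pH 7.0 Hepes buffer, after 15 min compound preincubation.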
KB-V1 MDR tox – kills drug-selected multidrug resistant KB-V1 cells | KB-V1 MDR cells viability, CellTiter-Glo, 72 h | Potency, µM (highest dose often 46.1 µM), actives largely listed as cytotoxic | hit rate 3.4% among 400,000 | AID 1347076; further: nearly all actives have a fitted effect of over 60% in size
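KB-V1 cells (P-gp-expressing MDR subline of KB-3-1) in phenol-red-free DMEM with 10% FBS were exposed to library compounds over a concentration series for 72 h at 37 degrees C. Viability read by CellTiter-Glo luminescence; concentration-effect curves fitted after normalization.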
KB-3-1 cytotox – kills parental KB-3-1 adenocarcinoma cells. AID 1347075. Potency, µM (titrated, usually from 46.1 µM), usual class: cytotoxic. hit rate 1.4% among 400,000. KB-3-1 viability, CellTiter-Glo ATP luminescence, 72 h; further: nearly all actives have a fitted effect of over 60% in size
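Screening of KB-3-1 cells (DMEM, 10% FBS, phenol-red free) ran from lowest to highest compound concentration; after 72 h at 37 °C viability was read luminescently and curves fitted.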
MCF10A rerep – induces DNA re-replication in MCF 10a normal breast cells; AID 624296; MCF 10A DNA re-replication, Hoechst nuclear intensity, 48 h; hit rate 2.9% among 350,000; Potency, µM (titrated, usually from 46.1 µM), actives largely listed as activators; further: nearly all actives have a fitted effect of over 50% in size
PINK1 modulator – modulators of PINK1 expression. PINK1 immunofluorescence, high-content cytometry, 24 h. Potency, µM (doses to about 76.6 µM), actives largely listed as activators. hit rate 0.2% among 410,000. AID 624263; active means well fitted activation curve with a large enough effect; inconclusive means small, poorly fitted or top-dose-only effect; cell line not stated here; further: nearly all actives have a fitted effect of over 65% in size
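Cells are seeded, rested 12 hours, then given compound at five concentrations or DMSO for 24 hours. After fixation, blocking and antibody staining, PINK1 amount and mitochondrial localization are scored; CCCP serves as control.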
Each line names hits and unclear results; the compound was inactive in the other large screens; ! = repeats disagree. Unless noted, the call rests on the fitted dose curve; in most records, active means well fitted curve in the direction sought with a large enough effect; inconclusive means small, poorly fitted or top-dose-only effect, or another doubt; inactive means no such curve, though single readings can be large; an effect the other way counts as inactive or inconclusive.

C=C(C)COc1ccc(-c2nc(N)ncc2Oc2ccccc2OCC)c(O)c1	SW480 rereplic inconclusive, KB-V1 MDR tox inconclusive, MCF10A rerep inconclusive
CCOC(=O)CNC(=O)c1ccc(C(=O)NCC(=O)OCC)cc1	none (no result: SW480 rereplic, KB-V1 MDR tox, KB-3-1 cytotox, MCF10A rerep, PINK1 modulator)
O=C(NC(Cc1c[nH]c2ccccc12)C(=O)O)c1cccs1 (stereo unspecified)	none
CCCCCCOC(=O)CCCCC	none (no result: SW480 rereplic, KB-V1 MDR tox, KB-3-1 cytotox, MCF10A rerep, PINK1 modulator)
COc1ccccc1CN(Cc1cc2cc(C)ccc2[nH]c1=O)Cc1nnnn1Cc1ccco1	ALOX12 inh inconclusive, KB-V1 MDR tox 18.4µM, KB-3-1 cytotox inconclusive
Clc1ccccc1C(c1nnnn1Cc1ccco1)N1CCN(Cc2ccco2)CC1 (stereo unspecified)	ALOX12 inh 45µM
O=S(=O)(Nc1ccc(F)cc1Cl)c1ccc(-c2cnc(C3CC3)o2)cc1	SW480 rereplic inconclusive, KB-V1 MDR tox 1.46µM, KB-3-1 cytotox 1.16µM, MCF10A rerep 1.03µM
Cc1cccc(CN2CCc3c(OCC(=O)NCc4ccco4)cccc3C2=O)c1	KB-V1 MDR tox 15µM
O=C(c1ccco1)N1CCN(c2nnc(-c3ccccc3)c3ccccc23)CC1	KB-V1 MDR tox 16.4µM
CCCCCCCCC(=O)N/N=C/c1ccccn1	none (no result: PINK1 modulator)
O=C(CSc1ncccn1)Nc1ncc(C(F)(F)F)cc1Cl	MCF10A rerep 2.1µM
CCN(CC)S(=O)(=O)c1ccc(C)c(N=CN(C)C)c1	none (no result: SW480 rereplic, KB-V1 MDR tox, KB-3-1 cytotox, MCF10A rerep, PINK1 modulator)
O=C(c1ccco1)N1CCN(C(c2ccc(Cl)cc2)c2nnnn2Cc2ccccc2)CC1 (stereo unspecified)	ALOX12 inh inconclusive, KB-V1 MDR tox 16µM, KB-3-1 cytotox inconclusive
CC1CCC(NC(=O)C(=O)Nc2cccc(Cl)c2Cl)CC1 (stereo unspecified)	none (no result: SW480 rereplic, KB-V1 MDR tox, KB-3-1 cytotox, MCF10A rerep, PINK1 modulator)
COc1ccc2c(CCNC(=O)c3cccc4ccccc34)c[nH]c2c1	none (no result: SW480 rereplic, KB-V1 MDR tox, KB-3-1 cytotox, MCF10A rerep, PINK1 modulator)
COC(=O)c1c(NC(=O)/C=C/C(=O)O)sc(C)c1-c1ccc(C(C)C)cc1	SW480 rereplic 15µM, KB-V1 MDR tox inconclusive, KB-3-1 cytotox 21µM, MCF10A rerep 3.3µM
COc1ccccc1OCc1ccc(C(=O)Nc2ccncc2)o1	KB-V1 MDR tox inconclusive, KB-3-1 cytotox 23µM
O=C(NCCCN1CCOCC1)c1cccc(S(=O)(=O)N2CCN(c3ccccc3)CC2)c1	none
N#Cc1nc(-c2ccco2)oc1N1CCN(CC(=O)N(Cc2ccccc2F)C2CC2)CC1	none (no result: SW480 rereplic, KB-V1 MDR tox, KB-3-1 cytotox, MCF10A rerep, PINK1 modulator)
CN1/C(=N\O)c2cccc3cccc1c23	ALOX12 inh inconclusive, KB-V1 MDR tox inconclusive, KB-3-1 cytotox inconclusive, MCF10A rerep 18µM
C=C1C(=O)OC2C1C(OC(=O)C(C)=CC)CC(=C)C1C(O)C3OC3(C)C21O (stereo unspecified)	SW480 rereplic 20.6µM, MCF10A rerep 13µM
COc1cc(OC)c2c(-c3cccc(-c4ccc(F)c(Cl)c4)c3)cc(=O)oc2c1	SW480 rereplic inconclusive, KB-V1 MDR tox inconclusive, KB-3-1 cytotox inconclusive, MCF10A rerep 4.6µM
COc1nc(-c2ccc(OC)c3ncccc23)ncc1F	none (no result: SW480 rereplic, KB-V1 MDR tox, KB-3-1 cytotox, MCF10A rerep, PINK1 modulator)
Cc1c(C)c(C)c(S(=O)(=O)Nc2cc(Cl)ccc2C(=O)N(C)C)c(C)c1C	ALOX12 inh 40µM (no result: SW480 rereplic, KB-V1 MDR tox, KB-3-1 cytotox, MCF10A rerep, PINK1 modulator)
COc1ccccc1N1CCN([C@@H]2[C@H](O)[C@H](CO)O[C@@H]2CN(Cc2ccc(F)cc2)Cc2ccc(F)cc2)CC1	ALOX12 inh 28µM (no result: SW480 rereplic, KB-V1 MDR tox, KB-3-1 cytotox, MCF10A rerep, PINK1 modulator)
COCc1cccc(C(=O)NCC(O)c2ccccc2C(F)(F)F)c1 (stereo unspecified)	none (no result: SW480 rereplic, KB-V1 MDR tox, KB-3-1 cytotox, MCF10A rerep, PINK1 modulator)
N=c1c2c(-c3ccccc3)c(-c3ccccc3)n(Cc3ccco3)c2ncn1Cc1ccco1	ALOX12 inh inconclusive, KB-V1 MDR tox inconclusive, KB-3-1 cytotox 16.4µM, MCF10A rerep inconclusive
Cc1nn(Cc2ccccc2)c(C)c1NC(=O)Cn1nc([N+](=O)[O-])c(Cl)c1C	none (no result: PINK1 modulator)
CC(C)CCNC(=O)C(NC(N)=O)C(C)C (stereo unspecified)	none (no result: SW480 rereplic, KB-V1 MDR tox, KB-3-1 cytotox, MCF10A rerep, PINK1 modulator)
CCSc1nc2sc3c(c2c(=O)n1-c1ccccc1)CCN(C(C)C)C3	ALOX12 inh inconclusive, MCF10A rerep 18µM
CCOc1ccc(NC(=O)CN(C)C(=O)C2CCCC2)cc1OCC	MCF10A rerep 0.65µM
O=C(NC1CCCC1)C1CCCN(C2CCN(Cc3ccncc3)CC2)C1 (stereo unspecified)	none (no result: SW480 rereplic, KB-V1 MDR tox, KB-3-1 cytotox, MCF10A rerep, PINK1 modulator)
CCOC(=O)/C(C(N)=NCCCO)=C(/O)c1ccccc1	PINK1 modulator 14µM
Cc1ccnc(NC(=O)C2CCN(C(=O)C3CC3)CC2)c1	none (no result: SW480 rereplic, KB-V1 MDR tox, KB-3-1 cytotox, MCF10A rerep, PINK1 modulator)
O=C(NCCCN1CCOCC1)c1ccc(-c2ccc(N3CCCCCC3)nc2)cc1	none (no result: SW480 rereplic, KB-V1 MDR tox, KB-3-1 cytotox, MCF10A rerep, PINK1 modulator)
O=C(NCCCN1CCOCC1)c1csc(Nc2cccc3ccccc23)n1	none (no result: SW480 rereplic, KB-V1 MDR tox, KB-3-1 cytotox, MCF10A rerep, PINK1 modulator)
Cc1cc(-c2ccccc2)cc(C)n1	none
COc1ccc(CNC(=O)CSc2ccccc2C(=O)OCC(=O)C(C)(C)C)cc1	none (no result: SW480 rereplic, KB-V1 MDR tox, KB-3-1 cytotox, MCF10A rerep, PINK1 modulator)
COc1cccc(OC)c1C(=O)Nc1c(NC2CCCCC2)c2ccccc2oc1=O	none (no result: SW480 rereplic, KB-V1 MDR tox, KB-3-1 cytotox, MCF10A rerep, PINK1 modulator)
COC(=O)c1c(NC(=O)/C=C/C(=O)O)sc(C)c1-c1ccc(C)c(C)c1	SW480 rereplic inconclusive, KB-3-1 cytotox inconclusive, MCF10A rerep 16µM

Screens (PubChem)
